# Laboratory results from PubChem BioAssay (NCI).
# Compounds without any hit were thinned out: in the full panel of roughly 83,000, 20% have a hit.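 A percent growth of 40 corresponds to 60% growth inhibition; 0 means no net growth; -100 means all cells died. Active threshold: below 10.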 Unmarked numbers belong to inactive results. Activity calls are given as the source filed them.
# Tested on: RPMI-8226 leukemia
# Assay: NCI-60 one-dose screen, 48 h (100 = growth as untreated, 0 = no growth, -100 = all killed)
# Details: 10 µM
row,SMILES,growth
1,CCCCSc1nc(Nc2ccc(/C(C)=N/NC(N)=S)cc2)c(C#N)c(-c2ccc(F)cc2)n1,58.2%
2,C[C@H]1[C@H](C)CC[C@]2(COC(=O)CCC(=O)NCC#CCN3CCNCC3)CC[C@]3(C)C(=CC[C@@H]4[C@@]5(C)CCCNC(C)(C)[C@@H]5CC[C@]43C)[C@H]12,-22.9% (active)
3,COc1ccc2nc(Cl)c(-c3cc(-c4ccccc4)nc(N)n3)cc2c1,-27% (active)
4,COc1ccc(CN2[C@H](C(=O)NCCCCCCC(=O)NO)Cc3c([nH]c4ccccc34)[C@H]2C2CC2)cc1,15.7%
5,Cc1ccc(NC(=O)NCn2c(=O)[nH]c3ccccc3c2=O)cc1,92.7%
6,COc1ccc(C=CC(=O)c2ccc(-n3c(C)nc4c(cnn4-c4ccccc4)c3=O)cc2)cc1,-18.8% (active)
7,COc1cccc(C(N)=Nc2ccc(OCCCCCCn3cncn3)cc2)c1,16%

# Tested on: OVCAR-8 ovarian
# Assay: as above
# Details: 10 µM
row,SMILES,growth
1,CCOc1ccc(Nc2nc3ccccc3nc2Nc2ccc(OCC)cc2)cc1,58.3%
2,O=c1cc(-c2ccccc2)oc2cc(OCCCCNCc3ccccc3)cc(O)c12,52.6%
3,Cc1ccc(C(C)C)cc1NC(=O)c1ccccc1N(C)C,101%
4,CCCCSc1nc(Nc2ccc(/C(C)=N/NC(N)=S)cc2)c(C#N)c(-c2ccc(F)cc2)n1,7.66% (active)
5,O=C(c1ccc(Cl)cc1)C1[C@H](c2ccccc2Br)[C@@H](c2ccccc2)NC12C(=O)Nc1ccccc12 (some centres undefined),27.4%
6,CC(=O)c1ccc(NC(=O)NCn2c(=O)[nH]c3ccccc3c2=O)cc1,101%
7,[2H]C([2H])([2H])Oc1ccc2ncc(C#Cc3cncc(C(=O)Nc4ccc(CN5CCN(C)CC5)c(C(F)(F)F)c4)c3)n2n1,-25.7% (active)
8,O=C1Nc2cc(Cl)ccc2/C1=C/c1ccc(OCc2ccc(Br)cc2F)cc1,-79.6% (active)
9,C[C@H]1[C@H](C)CC[C@]2(COC(=O)CCC(=O)NCC#CCN3CCNCC3)CC[C@]3(C)C(=CC[C@@H]4[C@@]5(C)CCCNC(C)(C)[C@@H]5CC[C@]43C)[C@H]12,69%
10,COc1ccc2nc(Cl)c(-c3cc(-c4ccccc4)nc(N)n3)cc2c1,-68.4% (active)
11,COc1ccc(CN2[C@H](C(=O)NCCCCCCC(=O)NO)Cc3c([nH]c4ccccc34)[C@H]2C2CC2)cc1,2.69% (active)
12,CN1CCN(c2ccc(Nc3nc(NCCCNC(=O)c4ccccc4)c4sccc4n3)cc2)CC1,55.9%
13,C=C1CC[C@H](C(=C)C)[C@H]2C=C(C)C(=O)C3=C(C(=O)[C@@](C)(O)C3)[C@H]12,-96.5% (active)
14,COc1ccc(N(C)c2cc(C#N)nc3ccccc23)cc1N,14.1%
15,COc1ccc(C(C)=C(c2ccc(OCCCN(C)C)cc2)c2ccc(OCCCN(C)C)cc2)cc1,-92.6% (active)
16,CC1(c2ccccc2)NC(=O)N(CC(=O)Nc2ccc(C(=O)/C=C/c3ccc(Cl)cc3)cc2)C1=O (centres undefined),17.7%
17,COC[C@@H](CC(C)C)N=C1N/C(=C\c2ccc3ncsc3c2)C(=O)N1C,17.6%
18,O=C(CSc1ccc(-c2ccc(Cl)cc2)nn1)Nc1ccc(Cl)c(C(F)(F)F)c1,76.4%
19,Cc1ccc(NC(=O)NCn2c(=O)[nH]c3ccccc3c2=O)cc1,39.9%
20,Cc1cc(C)cc(Oc2cccc(-c3c(C)nnn3C3CCN(CCN(C)C)CC3)n2)c1,35.9%
21,CC(=O)NCC1=C(C)C=C2C(=O)[C@](C)(O)C3(CC3)C(C)=C21,-63.6% (active)
22,O=C(Nc1ccc(OCC(=O)c2ccccc2)cc1)Nc1ccc(Cl)c(C(F)(F)F)c1,29.8%
23,CCOC(=O)c1c(CSc2ccccc2)n(C)c2cc(CN(C)C)c(O)c(CN(C)C)c12,30.4%
24,Cc1ccc(-c2cc(-c3cc4ccccc4nc3Cl)[nH]c(=O)n2)cc1,-49.3% (active)
25,COc1ccc([C@H]2C(C(=O)c3ccc(Cl)cc3)C3(N[C@@H]2c2ccccc2)C(=O)Nc2ccc(Br)cc23)cc1 (some centres undefined),14.9%
26,O=C(CS(=O)(=O)c1oc(-c2ccc(Cl)cc2)nc1S(=O)(=O)c1ccc(Cl)cc1)N1CCOCC1,28.3%
27,COc1ccc(C=CC(=O)c2ccc(-n3c(C)nc4c(cnn4-c4ccccc4)c3=O)cc2)cc1,83.4%
